Measured values reported in the supplement of paper PMC6518042.

Tested on: Pectobacterium parmentieri SCC3193
Experiment: DuctApe activity index (growth/respiration on compound as sole nutrient source, blank-subtracted) (activity index (0-3)); higher = stronger utilization of the compound, active = 3 or more
Conditions: nutrient role (plate category): carbon
Experimental: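 Biolog Phenotype Microarray plates PM1, PM2A (carbon), PM3 (nitrogen) and PM4 (phosphorus/sulfur) inoculated with P. parmentieri SCC3193 in M9-C minimal salts medium with Biolog dye A, and read in the OmniLog for 46 h. Each well was tested in triplicate and the experiment was run twice. DuctApe computed a blank-subtracted activity index (AV, 0-3) from the mean curves; growth is positive at AV >= 3 and negative at AV <= 2.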

SMILES	DuctApe activity index
O=C(O)CC(O)(CC(=O)O)C(=O)O [Citric acid]	2 (inactive)
C[C@@H](O)[C@H](O)[C@H](O)[C@@H](O)C=O [D-Fucose]	0 (inactive)
O=C(O)[C@@H](O)[C@H](O)[C@H](O)[C@@H](O)C(=O)O [Mucic acid]	3 (active)
CCC(C)N (stereo not drawn) [sec-Butylamine]	0 (inactive)
C[N+](C)(C)CC(O)CC(=O)[O-] (racemic) [D,L-Carnitine]	0 (inactive)
O=C(O)[C@H](O)[C@@H](O)[C@H](O)[C@H](O)CO [D-Gluconic acid]	3 (active)
O=C(O)[C@@H]1C[C@@H](O)CN1 [Hydroxy-L-Proline]	0 (inactive)
O=CO [Formic acid]	2 (inactive)
CC(=O)N[C@@H](CO)[C@@H](O)[C@H](O)[C@H](O)CO [N-Acetyl-D-Glucosaminitol]	0 (inactive)
COC(=O)CCC(=O)O [Mono-Methylsuccinate]	2 (inactive)
C[C@H](O)C(=O)O [L-Lactic acid]	2 (inactive)
O=C(O)CO [Glycolic acid]	0 (inactive)
OC[C@H]1O[C@@H](Oc2ccc(O)cc2)[C@H](O)[C@@H](O)[C@@H]1O [Arbutin]	3 (active)
CCCC(=O)C(=O)O [a-Keto-Valeric acid]	0 (inactive)
O=C1CC[C@@H](C(=O)O)O1 [a-Hydroxyglutaric acid-g-Lactone]	1 (inactive)
OC[C@@H](O)[C@@H](O[C@@H]1O[C@H](CO)[C@H](O)[C@H](O)[C@H]1O)[C@H](O)[C@@H](O)CO [D-Lactitol]	0 (inactive)
NC(=O)CCC(=O)O [Succinamic acid]	3 (active)
OC[C@H]1OC(O[C@H]2[C@H](O)[C@@H](O)C(O[C@H]3[C@H](O)[C@@H](O)[C@@H](O)O[C@@H]3CO)O[C@@H]2CO)[C@H](O)[C@@H](O)[C@@H]1O (stereo partly drawn) [Dextrin]	0 (inactive)
O[C@@H]1[C@H](O)[C@H](O)CO[C@H]1O [D-Ribose]	3 (active)

Same assay, conditions: nutrient role (plate category): nitrogen

SMILES	DuctApe activity index
Nc1cc[nH]c(=O)n1 [Cytosine]	0 (inactive)
NC(=O)NC1NC(=O)NC1=O (stereo not drawn) [Allantoin]	0 (inactive)
N[C@@H](Cc1ccc(O)cc1)C(=O)O [L-Tyrosine]	0 (inactive)
NO [Hydroxylamine]	0 (inactive)
N[C@H](CCC(=O)O)C(=O)O [D-Glutamic acid]	0 (inactive)
NCCCCCC(=O)O [e-Amino-N-Caproic acid]	0 (inactive)
C[C@H](N)C(=O)N[C@H](C(=O)O)[C@@H](C)O	0 (inactive)
C[C@H](N)C(=O)N[C@@H](Cc1cnc[nH]1)C(=O)O	0 (inactive)
O=c1cc[nH]c(=O)[nH]1 [Uracil]	0 (inactive)

Same assay, conditions: nutrient role (plate category): phosphate & sulphur

SMILES	DuctApe activity index
NC(=O)CCCCC1CCSS1 (racemic) [DL-Lipoamide]	1 (inactive)
NC(N)=S [Thiourea]	0 (inactive)
N[C@H](CS)C(=O)O [D-Cysteine]	1 (inactive)
O=c1ccn(C2OC(COP(=O)(O)O)C(O)C2O)c(=O)[nH]1 (stereo not drawn) [Uridine 5`-Monophosphate]	2 (inactive)
N[C@@H](CSCSC[C@H](N)C(=O)O)C(=O)O [L-Djenkolic acid]	1 (inactive)
CSCC[C@@H](N)C(=O)O [D-Methionine]	2 (inactive)
N[C@@H](CS)C(=O)NCC(=O)O	1 (inactive)
Nc1ccn([C@@H]2O[C@H](COP(=O)(O)O)[C@@H](O)[C@H]2O)c(=O)n1 [Cytidine 5`-Monophosphate]	1 (inactive)
OC[C@H]1O[C@@H](S)[C@H](O)[C@@H](O)[C@@H]1O [1-Thio-b-D-Glucose]	0 (inactive)
NCCS(=O)O [Hypotaurine]	1 (inactive)
